Pf growth 96h: P. falciparum growth inhibition at 96 hours; P. falciparum luciferase reporter growth, 96 h; Potency, µM (doses to about 28.7 µM), hits mostly inhibitors; 320,000 tested, 6.9% active; AID 504834
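P. falciparum expressing integrated firefly luciferase, in erythrocytes at 2% hematocrit, 0.05% parasitemia, incubated with compounds 96 h at 37 C, 5% CO2. Growth inhibition read as loss of luminescence; two-generation exposure targets delayed-death apicoplast inhibitors.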
HCV inhibitor: blocks hepatitis C virus. Huh7.5.1 HCVcc-Cre infection, luciferase reporter, 44 h. Potency, µM (series often up to 41.8 µM), most hits filed as inhibitors. 340,000 tested, 3.4% active. AID 651820
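Infectious HCVcc-Cre (~0.5 moi) was added to cells just after compound, with cells seeded 4 h earlier at 1,000 per well. Luciferase activity after 44 h culture reported infection; substrate was incubated 15 min at room temperature before reading.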
HCMV inh: inhibitors of human cytomegalovirus; activity change, negative = inhibition, % at 57.5 µM; 410,000 tested, 4.5% active; AID 1259415; HFF cells, HCMV-luciferase reporter, 72 h; stronger effect = lower value; in the data active means activity change below about -60%; inconclusive means no clear call, values can overlap the other calls; inactive means above about -39%
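After 16 h attachment at 37C, HFF cells received test compound and HCMV-luciferase (1 PFU/cell); reporter luminescence read 72 h later, data normalized against buffer-only and known inhibitor Salinomycin.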
Pf growth 48h: P. falciparum growth inhibition at 48 hours (one generation) | 310,000 tested, 5.9% active | Potency, µM (doses to about 28.7 µM), usual class: inhibitors | P. falciparum luciferase growth in erythrocytes, 48 h | AID 504832
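Luciferase-expressing parasites in RBCs, 2% Hct / 0.1% parasitemia final; RPMI 1640 + 0.5% Albumax; 37 C, 5% CO2, one generation; luminescence read-out, lower signal = inhibition.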
Hits are given with their value; – = inactive; ? = inconclusive; · = not tested or not shown; [ ] = dose if it differs, or a comment. Hits are enriched below; roughly 13% of the tested compounds scored in any of these assays. Unless noted, the call rests on the fitted dose curve; in most records, active means well fitted inhibition curve with a large enough effect; inconclusive means small, poorly fitted or top-dose-only effect, or another doubt; inactive means no such curve, though single readings can be large or run the other way.

SMILES	Pf growth 96h	HCV inhibitor	HCMV inh	Pf growth 48h
COC(=O)N/N=C(\C)c1ccc(OC(F)F)cc1	–	–	–	–
COc1ccc2cc3c(N)nn(C(=O)c4ccccc4[N+](=O)[O-])c3nc2c1	–	?	-70	?
Cc1nnc(SCC(=O)Nc2ccc3c(c2)OCCO3)n1N	·	–	–	–
CCOc1ccccc1NC(=O)/C=C/c1ccc(S(=O)(=O)N2CCOCC2)cc1	4.7µM	10µM	–	4.7µM
CC(=O)N1CC(C)Sc2ccc(S(=O)(=O)NCc3ccc(F)cc3)cc21 (centres undefined)	–	?	?	–
COc1ccc(N(C)C(=O)c2cn(C3CCCCC3)c(=O)c3c2c2ccccc2n3C)cc1	·	·	–	·
O=C(NCCS(=O)(=O)N1CCN(c2ccccc2F)CC1)c1ccccc1C(F)(F)F	·	·	–	·
CC(C)(CO)[C@@H](O)C(=O)NCCC(=O)NCCSSCCNC(=O)CCNC(=O)[C@H](O)C(C)(C)CO	–	·	–	–
O=C(CCCN1C(=O)/C(=C/c2ccccc2Cl)SC1=S)N1CCCC1	9.3µM	?	-109	?
CC1(C)CC(/C=C/c2ccccc2)=Nc2ccccc2N1	?	–	-78	?
Cc1ccc(N(C)C(=O)c2noc3c2CCCCC3)cc1C	·	·	–	·
COc1ccnc(Oc2cccc(C(F)(F)F)c2)c1C(=O)N/C=N/OCc1ccccc1F	?	11µM	–	?
O=C1c2cccc3c(N4CCCCC4)ccc(c23)C(=O)N1c1ccccc1O	–	?	-96	–
CCCN1C(=O)c2[nH]nc(-c3cc(Cl)c(C)cc3O)c2C1c1ccc(O)c(OC)c1 (centres undefined)	10µM	–	–	?
CCOc1ccc(S(=O)(=O)N2CCCCC2)cc1NC(=O)CCc1ccc(OC)cc1	10.4µM	–	–	13.1µM
O=C(Cn1cnc2ccccc21)Nc1ccc2c(c1)OCCCO2	–	11µM	?	–
Cc1ccc2nc(N3CCN(c4cccc(C(F)(F)F)c4)CC3)c3nnnn3c2c1	·	·	–	·
COc1cccc(-n2c(SCC(=O)Nc3nccs3)nnc2-c2ccoc2C)c1	–	–	–	8.3µM
O=C(Nc1ccc2nccnc2c1)Nc1ccccc1Cl	?	–	–	8.3µM
CCOc1ccc(/C=C2\SC(=S)N(N3C(=O)C4CC4C3=O)C2=O)cc1 (centres undefined)	–	–	–	4.1µM
O=C(CCCn1c(SCC(=O)NC2CCCCC2)nc2ccccc2c1=O)NCC1CCCO1 (centres undefined)	12µM	–	–	?
Cc1noc(C)c1Cn1c(C)c(C(=O)NCc2ccc3c(c2)OCCO3)sc1=O	·	·	–	·
COc1cccc(CNC2CCCc3ccccc32)c1OC (centres undefined)	2.9µM	–	–	–
O=C(COc1ccccc1F)Nc1ccccc1C(=O)OCc1cc(=O)n2nc(C3CC3)sc2n1	·	·	–	·
CCCc1nn2c(=O)cc(COC(=O)c3cccc(NC(=O)c4cccs4)c3)nc2s1	·	·	–	·
SMILES	Pf growth 96h	HCV inhibitor	HCMV inh	Pf growth 48h
CCn1c(SCC(=O)c2ccc(NC(C)=O)c(OC)c2)nnc1-c1ccc(NS(C)(=O)=O)cc1	–	–	–	–
CCc1ccc(-c2nc(CN3CCC(C(=O)NCc4ccccc4OC)CC3)c(C)o2)cc1	–	10µM	–	?
COc1ccc2c(c1OC)C(=O)OC2C/C(=N\NC(N)=O)c1ccccc1 (centres undefined)	–	–	-70.0	–
Cc1ccc(S(=O)(=O)N2CCCC2)cc1[N+](=O)[O-]	?	–	–	–
Cn1c(=O)c2c(SCC(=O)Nc3ccc(F)cc3F)nc(C3CCCC3)nc2n(C)c1=O	·	·	–	·
c1ccc(C2(c3ccccc3)CC2C2=NCCN2)cc1 (centres undefined)	13µM	·	·	?
COc1cccc(NC(=O)/C=C/c2ccc(S(=O)(=O)N3CCOCC3)cc2)c1	10µM	?	–	?
COc1ccc(CNC(=O)c2ccc(N(C)S(=O)(=O)c3ccc(C)cc3)cc2)cc1	–	4.5µM	–	?
O=c1c2cc3c(cc2n(Cc2cccc(F)c2)c(=O)n1Cc1nc(-c2ccccc2)no1)OCO3	·	·	–	·
COc1ccc(C(=O)NCC(c2ccc(Cl)cc2)N2CCCCC2)cc1 (centres undefined)	·	·	–	·
NS(=O)(=O)c1ccc(CCNc2nc3c(-c4cccc(F)c4)nnn3c3ccc(Cl)cc23)cc1	·	·	-102	·
CCCC[C@H](O)c1ccccc1	?	·	·	–
CCc1ccccc1N1CC(c2nc3ccccc3n2CCOc2ccc(Cl)c(C)c2)CC1=O (centres undefined)	·	·	-62	·
Cc1sc2ncnc(NCc3ccco3)c2c1C	9.3µM	?	–	–
CCc1ccc(C(=O)c2cn(CC(=O)Nc3ccc(F)cc3)c3cc4c(cc3c2=O)OCO4)cc1	·	·	–	·
O=C1NC(=S)NC(=O)C1=Cc1cccn1-c1ccc(O)cc1	–	?	-99	–
